# Source: PubChem BioAssay (NCI)
# About 79,000 compounds went through this panel and 15% of them were active in at least one assay; those are over-represented in the sample as a whole. Unmarked numbers belong to inactive results. The source made the active and inactive calls. Cut-off read from the data, not from the text of the source: active = growth inhibition above about 70%; inactive = the rest.
# Key:
# [1] = NCI Yeast Anticancer Drug Screen. Data for the rad52 strain (AID 147);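 note: 0% = growth of vehicle-treated control cultures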; conditions: S. cerevisiae rad52 mutant growth inhibition, hits give high values
# Summary of the method: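 Inhibition of yeast growth, referenced to vehicle controls, was the measured output for a strain with defective DNA damage repair.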
# [2] = NCI Yeast Anticancer Drug Screen. Data for the wt1 strain (AID 149);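 note: 0% = growth of vehicle-treated wt1 cultures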; conditions: S. cerevisiae wt1 strain (SPY 50644) growth inhibition, hits give high values
# Summary of the method: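 wt1 strain grown with compound or vehicle; inhibition taken from the growth difference.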
# [3] = NCI Yeast Anticancer Drug Screen. Data for the rad50EPP+ strain (AID 151);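 note: 0% = growth of vehicle-treated control cultures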; conditions: S. cerevisiae rad50 mutant strain, hits give high values
# Summary of the method: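 Genetically defined yeast (rad50EPP+, DNA damage repair alteration) is grown with compound, and inhibition of growth is expressed relative to vehicle-treated controls.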
# [4] = NCI Yeast Anticancer Drug Screen. Data for the mgt1 strain (AID 153); conditions: S. cerevisiae mgt1 mutant growth inhibition, hits give high values
# Summary of the method: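 In the mgt1 strain, test compounds were added and growth inhibition was determined relative to vehicle-treated controls.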
# [5] = NCI Yeast Anticancer Drug Screen. Data for the rad50 strain (AID 155);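 note: 0% = growth of vehicle-only cultures of the same strain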; conditions: S. cerevisiae rad50 strain growth inhibition, hits give high values
# Summary of the method: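 DNA repair mutant yeast, compound exposure, growth read-out; inhibition is taken relative to vehicle.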
# [6] = NCI Yeast Anticancer Drug Screen. Data for the mec2-1 strain (AID 157); conditions: S. cerevisiae mec2-1 strain, hits give high values
# Summary of the method: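 Each compound was tested on mec2-1 yeast, a strain altered in DNA damage repair or cell cycle control. Growth inhibition is reported relative to vehicle.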
# [7] = NCI Yeast Anticancer Drug Screen. Data for the rad14 strain (AID 159);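 note: 0% = growth of vehicle-treated control cultures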; conditions: S. cerevisiae rad14 strain growth inhibition, hits give high values
# Summary of the method: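 DNA repair-defective yeast, compound-exposed; % growth inhibition derived by comparison with vehicle-treated controls.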
# [8] = NCI Yeast Anticancer Drug Screen. Data for the sgs1 mgt1 strain (AID 161);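 note: 0% = growth of cultures given vehicle only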; conditions: S. cerevisiae sgs1 mgt1 strain, hits give high values
# Summary of the method: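 Inhibition of yeast growth, normalised to vehicle-treated controls, is reported for a strain bearing genetic alterations in DNA damage repair.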
# [9] = NCI Yeast Anticancer Drug Screen. Data for the CLN2oe strain (AID 163);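 note: 0% = growth of vehicle-only control cultures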; conditions: S. cerevisiae CLN2oe strain, hits give high values
# Summary of the method: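 First, the altered yeast strain was treated with each compound; second, its growth was measured; finally, inhibition was derived by comparison with vehicle controls.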
# [10] = NCI Yeast Anticancer Drug Screen. Data for the cln2 rad14 strain (AID 165);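 note: 0% = growth equal to vehicle treated cultures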; conditions: S. cerevisiae cln2 rad14 strain, hits give high values
# Summary of the method: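 Test compounds were added to cln2 rad14 yeast cultures; inhibition of growth was then determined by comparison with vehicle treatment.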
# [11] = NCI Yeast Anticancer Drug Screen. Data for the bub3 strain (AID 167); conditions: S. cerevisiae bub3 mutant strain, hits give high values
# Summary of the method: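 In this screen, a yeast mutant lacking normal mitotic checkpoint function is challenged with compound. Relative growth versus vehicle gives the inhibition value.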
# [12] = NCI Yeast Anticancer Drug Screen. Data for the wt2 strain (AID 169);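 note: 0% = growth of vehicle-treated yeast cultures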; conditions: S. cerevisiae wt2 strain growth inhibition, hits give high values
# Summary of the method: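 The panel's yeast strains carry defined changes in DNA repair or cell cycle genes. Each strain is grown with compound, and growth loss is scored relative to vehicle.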
# [13] = NCI Yeast Anticancer Drug Screen. Data for the mlh1 strain (AID 171);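 note: 0% = growth of vehicle-treated control cultures of the same strain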; conditions: S. cerevisiae mlh1 strain growth inhibition, hits give high values
# Summary of the method: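 Inhibition values reflect reduced yeast growth in the presence of compound, referenced to vehicle controls, using a strain chosen for its alteration in DNA repair or cell cycle control.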
# [14] = NCI Yeast Anticancer Drug Screen. Data for the sgs1 strain (AID 173);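 note: 0% = growth of vehicle-only control cultures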; conditions: S. cerevisiae sgs1 mutant, hits give high values
# Summary of the method: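 Vehicle-treated cultures served as reference for growth inhibition of a yeast strain altered in DNA damage repair or cell cycle control after compound exposure.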
# [15] = NCI Yeast Anticancer Drug Screen. Data for the mlh1 rad18 strain (AID 175); conditions: S. cerevisiae mlh1 rad18 strain growth inhibition, hits give high values
# Summary of the method: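 Inhibition values reflect reduced growth of mutant yeast versus vehicle-treated controls following compound exposure; the mutations affect DNA damage repair.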
# [16] = NCI Yeast Anticancer Drug Screen. Data for the rad18 strain (AID 177); conditions: S. cerevisiae rad18 mutant growth inhibition, hits give high values
# Summary of the method: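 Steps: expose repair-mutant yeast to compound; measure growth; express as inhibition relative to vehicle control.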
# [17] = at 5.0 µM (retest, dose inferred, filed as 0.5)
# [18] = at 50.0 µM (retest, dose inferred, filed as 5.0)
compound,measurement,setting,value
Cc1cc2c3ccccc3c3ccccc3c2nn1,growth inhibition,[1]; at 1.2 µM,2%
same,growth inhibition,[1]; at 3.7 µM,21%
same,growth inhibition,[1]; at 11.0 µM,60%
same,growth inhibition,[1]; at 33.0 µM,74% (active)
same,growth inhibition,[1]; at 100.0 µM,80% (active)
same,growth inhibition,[2]; at 1.2 µM,-7%
same,growth inhibition,[2]; at 3.7 µM,-6%
same,growth inhibition,[2]; at 11.0 µM,-8%
same,growth inhibition,[2]; at 33.0 µM,-8%
same,growth inhibition,[2]; at 100.0 µM,-5%
same,growth inhibition,[3]; at 1.2 µM,13%
same,growth inhibition,[3]; at 3.7 µM,38%
same,growth inhibition,[3]; at 11.0 µM,56%
same,growth inhibition,[3]; at 33.0 µM,60%
same,growth inhibition,[3]; at 100.0 µM,52%
same,growth inhibition,[4]; at 1.2 µM,-4%
same,growth inhibition,[4]; at 3.7 µM,-6%
same,growth inhibition,[4]; at 11.0 µM,-5%
same,growth inhibition,[4]; at 33.0 µM,-4%
same,growth inhibition,[4]; at 100.0 µM,-6%
same,growth inhibition,[5]; at 1.2 µM,5%
same,growth inhibition,[5]; at 3.7 µM,25%
same,growth inhibition,[5]; [17],2%
same,growth inhibition,[5]; at 11.0 µM,72% (active)
same,growth inhibition,[5]; at 33.0 µM,83% (active)
same,growth inhibition,[5]; [18],77% (active)
same,growth inhibition,[5]; at 50.0 µM,94.7% (active)
same,growth inhibition,[5]; at 100.0 µM,79% (active)
same,growth inhibition,[6]; at 1.2 µM,2%
same,growth inhibition,[6]; at 3.7 µM,0%
same,growth inhibition,[6]; [17],-46%
same,growth inhibition,[6]; at 11.0 µM,10%
same,growth inhibition,[6]; at 33.0 µM,7%
same,growth inhibition,[6]; [18],-15%
same,growth inhibition,[6]; at 50.0 µM,21.8%
same,growth inhibition,[6]; at 100.0 µM,12%
same,growth inhibition,[7]; at 1.2 µM,3%
same,growth inhibition,[7]; at 3.7 µM,8%
same,growth inhibition,[7]; at 11.0 µM,15%
same,growth inhibition,[7]; at 33.0 µM,15%
same,growth inhibition,[7]; at 100.0 µM,15%
same,growth inhibition,[8]; [17],-61%
same,growth inhibition,[8]; [18],-15%
same,growth inhibition,[8]; at 50.0 µM,36.5%
same,growth inhibition,[9]; at 1.2 µM,-3%
same,growth inhibition,[9]; at 3.7 µM,-3%
same,growth inhibition,[9]; at 11.0 µM,1%
same,growth inhibition,[9]; at 33.0 µM,1%
same,growth inhibition,[9]; at 100.0 µM,0%
same,growth inhibition,[10]; [17],-59%
same,growth inhibition,[10]; [18],-24%
same,growth inhibition,[10]; at 50.0 µM,27.5%
same,growth inhibition,[11]; at 1.2 µM,-9%
same,growth inhibition,[11]; at 3.7 µM,-1%
same,growth inhibition,[11]; [17],-64%
same,growth inhibition,[11]; at 11.0 µM,7%
same,growth inhibition,[11]; at 33.0 µM,9%
same,growth inhibition,[11]; [18],-31%
same,growth inhibition,[11]; at 50.0 µM,29.1%
same,growth inhibition,[11]; at 100.0 µM,11%
same,growth inhibition,[12]; at 1.2 µM,-4%
same,growth inhibition,[12]; at 3.7 µM,-3%
same,growth inhibition,[12]; at 11.0 µM,-3%
same,growth inhibition,[12]; at 33.0 µM,-3%
same,growth inhibition,[12]; at 100.0 µM,-6%
same,growth inhibition,[13]; at 1.2 µM,5%
same,growth inhibition,[13]; at 3.7 µM,-6%
same,growth inhibition,[13]; at 11.0 µM,0%
same,growth inhibition,[13]; at 33.0 µM,1%
same,growth inhibition,[13]; at 100.0 µM,-3%
same,growth inhibition,[14]; at 1.2 µM,-3%
same,growth inhibition,[14]; at 3.7 µM,-6%
same,growth inhibition,[14]; at 11.0 µM,0%
same,growth inhibition,[14]; at 33.0 µM,12%
same,growth inhibition,[14]; at 100.0 µM,11%
same,growth inhibition,[15]; [17],-88%
same,growth inhibition,[15]; [18],-13%
same,growth inhibition,[15]; at 50.0 µM,60.4%
same,growth inhibition,[16]; at 1.2 µM,-2%
same,growth inhibition,[16]; at 3.7 µM,2%
same,growth inhibition,[16]; at 11.0 µM,10%
same,growth inhibition,[16]; at 33.0 µM,12%
same,growth inhibition,[16]; at 100.0 µM,10%
CN(CCN(C)Cc1ccccc1)Cc1ccccc1,growth inhibition,[1]; at 1.2 µM,-5%
same,growth inhibition,[1]; at 3.7 µM,8%
same,growth inhibition,[1]; at 11.0 µM,-4%
same,growth inhibition,[1]; at 33.0 µM,19%
same,growth inhibition,[1]; at 100.0 µM,2%
same,growth inhibition,[2]; at 1.2 µM,-16%
same,growth inhibition,[2]; at 3.7 µM,-9%
same,growth inhibition,[2]; at 11.0 µM,-12%
same,growth inhibition,[2]; at 33.0 µM,0%
same,growth inhibition,[2]; at 100.0 µM,14%
same,growth inhibition,[3]; at 1.2 µM,-13%
same,growth inhibition,[3]; at 3.7 µM,-3%
same,growth inhibition,[3]; at 11.0 µM,-4%
same,growth inhibition,[3]; at 33.0 µM,-22%
same,growth inhibition,[3]; at 100.0 µM,-40%
same,growth inhibition,[4]; at 1.2 µM,-13%
same,growth inhibition,[4]; at 3.7 µM,-4%
same,growth inhibition,[4]; at 11.0 µM,14%
same,growth inhibition,[4]; at 33.0 µM,11%
same,growth inhibition,[4]; at 100.0 µM,58%
same,growth inhibition,[5]; at 1.2 µM,-18%
same,growth inhibition,[5]; at 3.7 µM,-12%
same,growth inhibition,[5]; [17],40%
same,growth inhibition,[5]; at 11.0 µM,-5%
same,growth inhibition,[5]; at 33.0 µM,9%
same,growth inhibition,[5]; [18],79% (active)
same,growth inhibition,[5]; at 50.0 µM,24.5%
same,growth inhibition,[5]; at 100.0 µM,6%
same,growth inhibition,[6]; at 1.2 µM,-33%
same,growth inhibition,[6]; at 3.7 µM,-19%
same,growth inhibition,[6]; [17],45%
same,growth inhibition,[6]; at 11.0 µM,-25%
same,growth inhibition,[6]; at 33.0 µM,-6%
same,growth inhibition,[6]; [18],81% (active)
same,growth inhibition,[6]; at 50.0 µM,12.9%
same,growth inhibition,[6]; at 100.0 µM,2%
same,growth inhibition,[7]; at 1.2 µM,5%
same,growth inhibition,[7]; at 3.7 µM,18%
same,growth inhibition,[7]; at 11.0 µM,18%
same,growth inhibition,[7]; at 33.0 µM,43%
same,growth inhibition,[7]; at 100.0 µM,68%
same,growth inhibition,[8]; [17],-1%
same,growth inhibition,[8]; [18],57%
same,growth inhibition,[8]; at 50.0 µM,51.3%
same,growth inhibition,[9]; at 1.2 µM,-12%
same,growth inhibition,[9]; at 3.7 µM,-5%
same,growth inhibition,[9]; at 11.0 µM,5%
same,growth inhibition,[9]; at 33.0 µM,18%
same,growth inhibition,[9]; at 100.0 µM,44%
same,growth inhibition,[10]; [17],16%
same,growth inhibition,[10]; [18],38%
same,growth inhibition,[10]; at 50.0 µM,31.1%
same,growth inhibition,[11]; at 1.2 µM,-31%
same,growth inhibition,[11]; at 3.7 µM,-15%
same,growth inhibition,[11]; [17],14%
same,growth inhibition,[11]; at 11.0 µM,-13%
same,growth inhibition,[11]; at 33.0 µM,9%
same,growth inhibition,[11]; [18],39%
same,growth inhibition,[11]; at 50.0 µM,60.5%
same,growth inhibition,[11]; at 100.0 µM,3%
same,growth inhibition,[12]; at 1.2 µM,-17%
same,growth inhibition,[12]; at 3.7 µM,-9%
same,growth inhibition,[12]; at 11.0 µM,2%
same,growth inhibition,[12]; at 33.0 µM,1%
same,growth inhibition,[12]; at 100.0 µM,14%
same,growth inhibition,[13]; at 1.2 µM,8%
same,growth inhibition,[13]; at 3.7 µM,4%
same,growth inhibition,[13]; at 11.0 µM,12%
same,growth inhibition,[13]; at 33.0 µM,23%
same,growth inhibition,[13]; at 100.0 µM,52%
same,growth inhibition,[14]; at 1.2 µM,-6%
same,growth inhibition,[14]; at 3.7 µM,-10%
same,growth inhibition,[14]; at 11.0 µM,-10%
same,growth inhibition,[14]; at 33.0 µM,10%
same,growth inhibition,[14]; at 100.0 µM,30%
same,growth inhibition,[15]; [17],25%
same,growth inhibition,[15]; [18],72% (active)
same,growth inhibition,[15]; at 50.0 µM,32.3%
same,growth inhibition,[16]; at 1.2 µM,-2%
same,growth inhibition,[16]; at 3.7 µM,14%
same,growth inhibition,[16]; at 11.0 µM,17%
same,growth inhibition,[16]; at 33.0 µM,32%
same,growth inhibition,[16]; at 100.0 µM,35%
